Data: PubChem BioAssay (NCI)
The panel holds about 83,000 compounds, 20% with a hit somewhere; the sample as a whole holds those more often.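 Treatment: one concentration, 48 hours, 96-well format. Scoring: percent growth, with anything below 10 considered active.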 The source made the active and inactive calls.

Tests used:
Experiment in all cases: NCI-60 one-dose screen, 48 h (100 = growth as untreated, 0 = no growth, -100 = all killed)
Conditions in all cases: 10 µM unless noted
[1] = test system: SR leukemia
[2] = test system: RPMI-8226 leukemia
[3] = test system: OVCAR-8 ovarian
[4] = test system: OVCAR-5 ovarian
[5] = test system: OVCAR-4 ovarian
[6] = test system: SK-OV-3 ovarian
[7] = test system: IGROV1 ovarian
[8] = test system: OVCAR-3 ovarian
[9] = test system: HS 578T breast
[10] = test system: NCI/ADR-RES ovarian
[11] = test system: T-47D breast
[12] = test system: BT-549 breast
[13] = test system: MDA-MB-435 melanoma
[14] = test system: SW-620 colon
[15] = test system: MCF7 breast
[16] = test system: HCT-116 colon
[17] = test system: HCC-2998 colon
[18] = test system: KM12 colon

Measured: growth

CC(C)(C)C(=O)Nc1nc2c(s1)CCc1ccn(S(=O)(=O)c3ccccc3)c1-2
inactive: [1] 83.1% | [2] 78.6% | [3] 100% | [4] 97.7% | [5] 95.2% | [6] 96.1% | [7] 97.3% | [8] 95.3% | [9] 98.6% | [10] 85.7% | [11] 66.6% | [12] 94.5% | [13] 108% | [14] 101% | [15] 85.9% | [16] 78.7% | [17] 100% | [18] 89.8%

OC[C@@H](O)C(O[C@@H]1O[C@H](CO)[C@H](O)[C@H](O)[C@H]1O)[C@H](O)[C@@H](O)CO (stereo not given in full)
inactive: [1] 87.4% | [2] 103% | [3] 98.6% | [4] 91.8% | [5] 106% | [6] 99.5% | [7] 95.9% | [8] 103% | [9] 129% | [10] 95.4% | [11] 105% | [12] 107% | [13] 95.4% | [14] 102% | [15] 106% | [16] 113% | [17] 95.6% | [18] 103%

COC(=O)c1ccc2c(c1)Oc1ccc(Cl)cc1-c1cc(C)nn1-2
inactive: [1] 69.9% | [2] 74.9% | [3] 72.8% | [4] 91.2% | [6] 53.5% | [7] 61.8% | [8] 39% | [9] 55.1% | [10] 73.4% | [11] 71.7% | [12] 96% | [13] 97.5% | [14] 68.5% | [15] 79.4% | [16] 44% | [17] 100% | [18] 87.7%
active: [5] -6.66%

CCOc1ccccc1C(=O)N1CCN(c2cc(Cl)cc(Cl)c2)CC1
active: [1] 6.79% | [2] 1.53% | [8] -22.7% | [12] -13.2% | [13] -12.8% | [16] -6.57% | [18] 8.79%
inactive: [3] 11.2% | [4] 46.6% | [5] 31.7% | [6] 25.8% | [7] 13.8% | [9] 41.3% | [10] 14.5% | [11] 49% | [14] 22.9% | [15] 15.2% | [17] 16.4%

CCCCCCCC(=O)SCC/C=C/[C@@H]1CC(=O)NCc2nc(cs2)C2=N[C@@](C)(CS2)C(=O)N[C@@H](C(C)C)C(=O)N1
inactive: [4] 22.5% | [5] 31% | [9] 11.5% | [10] 84.5% | [12] 40.1% | [14] 26.9% | [15] 13.2%
active: [1] 6.51% | [2] -6.34% | [3] 5.08% | [6] -4.42% | [7] 0.908% | [8] -7.56% | [11] -25.6% | [13] 6.04% | [16] -30.3% | [17] -6.96% | [18] 8.82%

CS(=O)(=O)Nc1cccc(-c2ccc3ncnc(Nc4cncc(Cl)c4)c3c2)c1
inactive: [3] 38.7% | [4] 56.7% | [5] 50.9% | [8] 31.9% | [10] 79.7% | [12] 34.8% | [13] 49.9% | [14] 33.2% | [15] 15.6% | [16] 30.4% | [17] 39.2% | [18] 32.7%
active: [1] -10.5% | [2] -8.07% | [6] -7.86% | [7] -13.8% | [9] -2.64% | [11] -21.9%

CCCCCCCCCCCCCCCCCCNCc1ccc(Cl)cc1
inactive: [12] 38.5%
active: [1] -30.1% | [2] -53.9% | [3] -62.7% | [4] -59.5% | [5] -69.1% | [6] -33.1% | [7] -64.6% | [8] -87.9% | [9] -48.7% | [10] -64.6% | [11] 9.34% | [13] -80.3% | [14] -75.8% | [15] -71.2% | [16] -74.5% | [17] -82.8% | [18] -77.2%

CN(C)CCNc1nc2ccccc2c2c(=O)c3ccccc3sc12
inactive: [3] 14.6% | [4] 46% | [5] 38.4% | [6] 31.5% | [7] 28.5% | [8] 31.2% | [9] 30.3% | [10] 20.9% | [11] 49% | [12] 74.4% | [18] 18.5%
active: [1] -18.1% | [2] -8.02% | [13] 8.44% | [14] -54% | [15] -46.9% | [16] -9.31% | [17] -11.3%

COc1ccc2c(-c3ccc(F)cc3)c(C#N)c(=NC(C)=O)oc2c1
inactive: [1] 13.7% | [2] 12.3% | [3] 50.2% | [4] 103% | [5] 92.5% | [6] 44.6% | [7] 54% | [8] 18.2% | [9] 42.9% | [10] 31.2% | [11] 55.8% | [12] 29.1% | [14] 23% | [15] 21.4% | [16] 25% | [17] 60.3% | [18] 30.3%
active: [13] -3.09%

CN[C@@H](CCCNC(N)=NC/C=C(/C)CCC=C(C)C)C(=O)N(C)[C@@H](CCCNC(N)=NCC=C(C)C)C(=O)N[C@H](C)[C@H](OS(=O)(=O)O)c1ccc(OS(=O)(=O)O)c(COS(=O)(=O)O)c1
inactive: [1] 114% | [2] 92.9% | [3] 98.4% | [4] 113% | [5] 120% | [6] 110% | [7] 110% | [8] 107% | [9] 97.3% | [10] 105% | [11] 98.1% | [12] 107% | [13] 113% | [14] 108% | [15] 97.7% | [16] 101% | [17] 105% | [18] 100%

COc1cc2ncnc(Oc3ccc(NC(=O)Nc4ccc(C5(C#N)CCCC5)cc4)c4ccccc34)c2cc1OC
inactive: [1] 70.3% | [2] 58.8% | [4] 81% | [6] 40.7% | [7] 40% | [8] 52% | [9] 29.6% | [10] 72.2% | [11] 64.3% | [12] 86.5% | [13] 43.4% | [14] 53.9% | [15] 55.2% | [16] 30.8% | [17] 107% | [18] 43.7%
active: [3] 0.585% | [5] -1.26%

CCn1cc(/C=C2\Oc3cc(OCC#N)ccc3C2=O)c2cc(OC)ccc21
active: [8] -6.84% | [13] -20.7%
inactive: [1] 19.2% | [2] 15.1% | [3] 21% | [4] 62.1% | [5] 85.6% | [6] 43.3% | [7] 43.3% | [9] 29.4% | [10] 11.2% | [11] 48.4% | [12] 52.6% | [14] 28% | [15] 20.6% | [16] 12.4% | [17] 55.6% | [18] 23.6%

Cc1cn(-c2nc3c(c(NCc4ccccc4)n2)COCC3)c2cccc(C(N)=O)c12
inactive: [1] 50.8% [0.5 µM] | [3] 58.1% [0.5 µM] | [4] 70.8% [0.5 µM] | [5] 58.8% [0.5 µM] | [6] 111% [0.5 µM] | [7] 82.3% [0.5 µM] | [8] 91.5% [0.5 µM] | [9] 83.5% [0.5 µM] | [10] 86% [0.5 µM] | [11] 62.7% [0.5 µM] | [12] 89% [0.5 µM] | [13] 63.9% [0.5 µM] | [14] 86.1% [0.5 µM] | [15] 35.5% [0.5 µM] | [16] 11.4% [0.5 µM] | [17] 69.9% [0.5 µM] | [18] 63.2% [0.5 µM]
active: [2] -15.3% [0.5 µM]

O=C(c1cc(-c2ccc(Cl)cc2)nc2ccccc12)N1N=C(c2ccccc2)CC1c1cc(-c2ccccc2)nn1-c1ccccc1 (stereo not given)
inactive: [1] 73.4% | [2] 86.8% | [3] 87.1% | [4] 89.4% | [5] 64.3% | [6] 93.8% | [7] 60.8% | [8] 68.8% | [9] 89.3% | [10] 81.5% | [11] 75.5% | [12] 84.9% | [13] 83.4% | [14] 80.6% | [15] 76.3% | [16] 68.1% | [17] 89.5% | [18] 68.6%

Nc1c(C(=O)O)[nH]c(=O)[nH]c1=O
inactive: [1] 90.2% | [2] 99.9% | [3] 108% | [4] 105% | [5] 111% | [6] 102% | [7] 112% | [8] 105% | [9] 102% | [10] 108% | [11] 104% | [12] 107% | [13] 108% | [14] 108% | [15] 95.6% | [16] 96.8% | [17] 105% | [18] 106%
